# Measurements as given in PubChem BioAssay (NCI).
# Compounds without any hit were thinned out: in the full panel of roughly 79,000, 15% have a hit. Values without a mark were called inactive. Calls of active or inactive are those of the source. Cut-off read from the data, not from the text of the source: active = growth inhibition above about 70%; inactive = the rest.
# How the values were obtained:
# [1] = NCI Yeast Anticancer Drug Screen. Data for the rad52 strain (AID 147);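 note: 0% = growth of vehicle-treated control cultures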; conditions: S. cerevisiae rad52 mutant growth inhibition, stronger effect = higher value
# Procedure, shortened: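 Measured: yeast growth inhibition. System: strain with a defined DNA damage repair alteration. Reference: vehicle-treated control cultures.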
# [2] = NCI Yeast Anticancer Drug Screen. Data for the wt1 strain (AID 149);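 note: 0% = growth of vehicle-treated wt1 cultures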; conditions: S. cerevisiae wt1 strain (SPY 50644) growth inhibition, stronger effect = higher value
# Procedure, shortened: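 Each compound is tested on wt1 yeast and the loss of growth versus vehicle gives the inhibition value.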
# [3] = NCI Yeast Anticancer Drug Screen. Data for the mgt1 strain (AID 153); conditions: S. cerevisiae mgt1 mutant growth inhibition, stronger effect = higher value
# Procedure, shortened: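 After exposure of the mgt1 yeast mutant to compound, growth was measured and reported as inhibition compared with vehicle controls.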
# [4] = NCI Yeast Anticancer Drug Screen. Data for the rad50 strain (AID 155);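 note: 0% = growth of vehicle-only cultures of the same strain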; conditions: S. cerevisiae rad50 strain growth inhibition, stronger effect = higher value
# Procedure, shortened: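 Vehicle-treated cultures provide the reference for the growth inhibition reported for compound-exposed, repair-deficient yeast.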
# [5] = NCI Yeast Anticancer Drug Screen. Data for the mec2-1 strain (AID 157); conditions: S. cerevisiae mec2-1 strain, stronger effect = higher value
# Procedure, shortened: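 Test agents were screened against the mec2-1 yeast strain, with defined DNA repair or cell cycle alteration. Growth was scored as inhibition against vehicle-only controls.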
# [6] = NCI Yeast Anticancer Drug Screen. Data for the rad14 strain (AID 159);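 note: 0% = growth of vehicle-treated control cultures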; conditions: S. cerevisiae rad14 strain growth inhibition, stronger effect = higher value
# Procedure, shortened: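 Inhibition of growth is reported for a repair-deficient yeast mutant following compound treatment, calculated relative to cultures that received vehicle.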
# [7] = NCI Yeast Anticancer Drug Screen. Data for the sgs1 mgt1 strain (AID 161);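 note: 0% = growth of cultures given vehicle only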; conditions: S. cerevisiae sgs1 mgt1 strain, stronger effect = higher value
# Procedure, shortened: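 Genetically altered yeast, compound exposure, growth inhibition relative to vehicle.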
# [8] = NCI Yeast Anticancer Drug Screen. Data for the CLN2oe strain (AID 163);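 note: 0% = growth of vehicle-only control cultures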; conditions: S. cerevisiae CLN2oe strain, stronger effect = higher value
# Procedure, shortened: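 Here, growth inhibition in a cell-cycle-altered yeast strain after compound exposure was quantified against vehicle control growth.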
# [9] = NCI Yeast Anticancer Drug Screen. Data for the cln2 rad14 strain (AID 165);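 note: 0% = growth equal to vehicle treated cultures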; conditions: S. cerevisiae cln2 rad14 strain, stronger effect = higher value
# Procedure, shortened: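 Growth of compound-exposed yeast (cln2 rad14 genotype) measured and expressed as inhibition relative to vehicle.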
# [10] = NCI Yeast Anticancer Drug Screen. Data for the bub3 strain (AID 167); conditions: S. cerevisiae bub3 mutant strain, stronger effect = higher value
# Procedure, shortened: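 Mutant yeast screening strain plus compound; vehicle-treated cultures serve as the 0% inhibition reference.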
# [11] = NCI Yeast Anticancer Drug Screen. Data for the wt2 strain (AID 169); conditions: S. cerevisiae wt2 strain growth inhibition, stronger effect = higher value
# Procedure, shortened: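 Genetically defined yeast strains from a DNA-repair/cell-cycle panel were used. Compound-exposed yeast growth was measured, and the inhibition was calculated relative to vehicle treatment.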
# [12] = NCI Yeast Anticancer Drug Screen. Data for the mlh1 strain (AID 171);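 note: 0% = growth of vehicle-treated control cultures of the same strain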; conditions: S. cerevisiae mlh1 strain growth inhibition, stronger effect = higher value
# Procedure, shortened: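 Here the genetically defined yeast mutant is grown with each compound, and the extent to which its growth falls below that of vehicle-exposed cells is reported.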
# [13] = NCI Yeast Anticancer Drug Screen. Data for the sgs1 strain (AID 173);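 note: 0% = growth of vehicle-only control cultures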; conditions: S. cerevisiae sgs1 mutant, stronger effect = higher value
# Procedure, shortened: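 Relative growth inhibition, referenced to vehicle, was determined in a yeast strain with a defined alteration affecting DNA damage repair or cell cycle control after compound exposure.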
# [14] = NCI Yeast Anticancer Drug Screen. Data for the mlh1 rad18 strain (AID 175); conditions: S. cerevisiae mlh1 rad18 strain growth inhibition, stronger effect = higher value
# Procedure, shortened: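 In this whole-cell yeast screen, a strain with altered DNA damage repair is challenged with compound, and its growth is measured against matched vehicle-treated controls.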
# [15] = NCI Yeast Anticancer Drug Screen. Data for the rad18 strain (AID 177); conditions: S. cerevisiae rad18 mutant growth inhibition, stronger effect = higher value
# Procedure, shortened: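 Screen uses a yeast strain with a defined lesion in DNA damage repair; compound effect is read as loss of growth compared to untreated vehicle cultures.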
# [16] = at 5.0 µM (retest, dose inferred, filed as 0.5)
# [17] = at 50.0 µM (retest, dose inferred, filed as 5.0)
compound,measurement,setting,value
COc1ccccc1/C=C\C(=O)C1COCN1 (stereo not drawn),growth inhibition,[1]; at 1.2 µM,4%
same,growth inhibition,[1]; at 3.7 µM,14%
same,growth inhibition,[1]; at 11.0 µM,25%
same,growth inhibition,[1]; at 33.0 µM,71% (active)
same,growth inhibition,[1]; at 100.0 µM,99% (active)
same,growth inhibition,[2]; at 1.2 µM,-4%
same,growth inhibition,[2]; at 3.7 µM,-4%
same,growth inhibition,[2]; at 11.0 µM,-7%
same,growth inhibition,[2]; at 33.0 µM,19%
same,growth inhibition,[2]; at 100.0 µM,99% (active)
same,growth inhibition,[3]; at 1.2 µM,-1%
same,growth inhibition,[3]; at 3.7 µM,-2%
same,growth inhibition,[3]; at 11.0 µM,-2%
same,growth inhibition,[3]; at 33.0 µM,53%
same,growth inhibition,[3]; at 100.0 µM,99% (active)
same,growth inhibition,[4]; at 1.2 µM,9%
same,growth inhibition,[4]; at 3.7 µM,6%
same,growth inhibition,[4]; [16],-141%
same,growth inhibition,[4]; at 11.0 µM,12%
same,growth inhibition,[4]; at 33.0 µM,95% (active)
same,growth inhibition,[4]; [17],82% (active)
same,growth inhibition,[4]; at 50.0 µM,97.2% (active)
same,growth inhibition,[4]; at 100.0 µM,98% (active)
same,growth inhibition,[5]; at 1.2 µM,4%
same,growth inhibition,[5]; at 3.7 µM,5%
same,growth inhibition,[5]; [16],-49%
same,growth inhibition,[5]; at 11.0 µM,12%
same,growth inhibition,[5]; at 33.0 µM,38%
same,growth inhibition,[5]; [17],28%
same,growth inhibition,[5]; at 50.0 µM,98.7% (active)
same,growth inhibition,[5]; at 100.0 µM,99% (active)
same,growth inhibition,[6]; at 1.2 µM,0%
same,growth inhibition,[6]; at 3.7 µM,-1%
same,growth inhibition,[6]; at 11.0 µM,9%
same,growth inhibition,[6]; at 33.0 µM,38%
same,growth inhibition,[6]; at 100.0 µM,99% (active)
same,growth inhibition,[7]; [16],-63%
same,growth inhibition,[7]; [17],75% (active)
same,growth inhibition,[7]; at 50.0 µM,84.7% (active)
same,growth inhibition,[8]; at 1.2 µM,2%
same,growth inhibition,[8]; at 3.7 µM,1%
same,growth inhibition,[8]; at 11.0 µM,1%
same,growth inhibition,[8]; at 33.0 µM,13%
same,growth inhibition,[8]; at 100.0 µM,98% (active)
same,growth inhibition,[9]; [16],-57%
same,growth inhibition,[9]; [17],-60%
same,growth inhibition,[9]; at 50.0 µM,7.45%
same,growth inhibition,[10]; at 1.2 µM,0%
same,growth inhibition,[10]; at 3.7 µM,9%
same,growth inhibition,[10]; [16],-53%
same,growth inhibition,[10]; at 11.0 µM,18%
same,growth inhibition,[10]; at 33.0 µM,69%
same,growth inhibition,[10]; [17],69%
same,growth inhibition,[10]; at 50.0 µM,97.3% (active)
same,growth inhibition,[10]; at 100.0 µM,99% (active)
same,growth inhibition,[11]; at 1.2 µM,2%
same,growth inhibition,[11]; at 3.7 µM,1%
same,growth inhibition,[11]; at 11.0 µM,0%
same,growth inhibition,[11]; at 33.0 µM,37%
same,growth inhibition,[11]; at 100.0 µM,99% (active)
same,growth inhibition,[12]; at 1.2 µM,9%
same,growth inhibition,[12]; at 3.7 µM,2%
same,growth inhibition,[12]; at 11.0 µM,12%
same,growth inhibition,[12]; at 33.0 µM,83% (active)
same,growth inhibition,[12]; at 100.0 µM,99% (active)
same,growth inhibition,[13]; at 1.2 µM,1%
same,growth inhibition,[13]; at 3.7 µM,2%
same,growth inhibition,[13]; at 11.0 µM,18%
same,growth inhibition,[13]; at 33.0 µM,92% (active)
same,growth inhibition,[13]; at 100.0 µM,99% (active)
same,growth inhibition,[14]; [16],-122%
same,growth inhibition,[14]; [17],82% (active)
same,growth inhibition,[14]; at 50.0 µM,99.1% (active)
same,growth inhibition,[15]; at 1.2 µM,0%
same,growth inhibition,[15]; at 3.7 µM,5%
same,growth inhibition,[15]; at 11.0 µM,15%
same,growth inhibition,[15]; at 33.0 µM,67%
same,growth inhibition,[15]; at 100.0 µM,98% (active)
